Results reported in publication PMC5540273 (PLoS ONE, 2017).

Assays:
Details in all cases: concentration: 1 μM,replicates: in singlicate; n = 1
RIOK1 = tested on: RIOK1
RIOK2 = tested on: RIOK2
RIOK3 = tested on: RIOK3
RIPK1 = tested on: RIPK1
RIPK2 = tested on: RIPK2
RIPK4 = tested on: RIPK4
RIPK5 = tested on: RIPK5
ROCK1 = tested on: ROCK1
ROCK2 = tested on: ROCK2
ROS1 = tested on: ROS1
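Note: KINOMEscan kinase panel screen.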

| Compound | %Inh (RIOK1) [%] | %Inh (RIOK2) [%] | %Inh (RIOK3) [%] | %Inh (RIPK1) [%] | %Inh (RIPK2) [%] | %Inh (RIPK4) [%] | %Inh (RIPK5) [%] | %Inh (ROCK1) [%] | %Inh (ROCK2) [%] | %Inh (ROS1) [%] |
| --- | --- | --- | --- | --- | --- | --- | --- | --- | --- | --- |
| Cc1cc(C(=O)Nc2ccc(Oc3ccc4nc(NC(=O)C5CC5)cn4n3)cc2)nn1-c1ccccc1 | 17 | 0 | 41 | 0 | 24 | 0 | 0 | 0 | 0 | 0 |
| Cc1n[nH]c2ccc(-c3cc(OC[C@@H](N)Cc4ccccc4)cnc3-c3ccoc3)cc12.O=C(O)C(F)(F)F.O=C(O)C(F)(F)F [GSK507358] | 93 | 0 | 72 | 0 | 0 | 0 | 0 | 31 | 33 | 0 |
| C[C@@H](Oc1cc(-c2cnn(C3CCNCC3)c2)cnc1N)c1c(Cl)ccc(F)c1Cl | 39 | 0 | 50 | 6 | 32 | 34 | 80 | 5 | 20 | – |
| Cl.Cl.Nc1nc(-c2ccc3c(N)n[nH]c3c2)cc(N2CCCC(NC(=O)c3ccccc3)C2)n1 (stereo not drawn) [GSK2286775] | 96.5 | 9 | 99.3 | 4 | 8 | 39 | 5 | 2 | 30 | 0 |
| CN(C)CCOc1ccc(-c2cc(-c3c[nH]nc3-c3ccccn3)ccn2)cc1 [GW835314] | 0 | 2 | 8 | 0 | 78 | 16 | 14 | 9 | 18 | 21 |
| Cl.Cl.NC[C@H](Cc1ccc(C(F)(F)F)cc1)NC(=O)c1cc(Br)c(-c2ccnc3[nH]ccc23)s1 [GSK1487252] | 35 | 0 | 12 | 0 | 0 | 19 | 0 | 98.2 | 99.5 | 44 |
| NC(=O)c1cc(-c2ccccc2)cc2c(C3CCNCC3)c[nH]c12 [GSK301362] | 79 | 20 | 64 | 0 | 7 | 19 | 0 | 40 | 19 | 23 |
| Nc1nc(Nc2ccccc2)cc(-c2ccc3c(N)n[nH]c3c2)n1 [GSK2225749] | 98.5 | 54 | 76 | 0 | 0 | 44 | 0 | – | 45 | 0 |
| CCN(CC)CCOc1ccc(Nc2ncc3cc(-c4c(Cl)cccc4Cl)c(=O)n(C)c3n2)cc1 [SB-601273] | 35 | 29 | 92.3 | 100 | 99.7 | 18 | 44 | 25 | 50 | 50 |
| CNC(=O)c1ccccc1Sc1ccc2c(/C=C/c3ccccn3)n[nH]c2c1 | 2 | 0 | 0 | 12 | 22 | 0 | 11 | 5 | 17 | 45 |
| Cc1ccc2c(-c3ccncc3)c(-c3ccc(F)cc3)nn2c1.Cl [GW461484] | 0 | 0 | 19 | 0 | 55 | 0 | 0 | 14 | 5 | 0 |
| O=C(NCCCN1CCOC1=O)c1cnc(NCc2cc(Cl)ccc2Cl)nc1NC1CCCC1 | 0 | 0 | 6 | 1 | 0 | 11 | 0 | 0 | 0 | 18 |
| COc1ccc(C[C@@H](CN)NC(=O)c2cc(Br)c(-c3ccnc4[nH]ccc34)s2)cc1.Cl.Cl [GSK1389063] | 89 | 49 | 80 | 0 | 4 | 36 | 28 | 100 | 95.2 | 59 |
| CC(C)Nc1cc(-c2ccc3c(N)n[nH]c3c2)nc(N)n1 [GSK2221681] | 94.1 | 19 | 66 | 0 | 0 | 66 | 0 | 7 | 41 | 5 |
| Cc1occc1-c1nc(N)c(OC[C@@H](N)Cc2c[nH]c3ccccc23)cc1-c1cc2c(C)n[nH]c2cn1 [GSK1660450] | 87 | 16 | 59 | 0 | 10 | 4 | 0 | 93.7 | 82 | 4 |
| CCn1c(-c2nonc2N)nc2c(C#CC(C)(C)O)nc(OCCN)cc21.Cl.Cl [GSK902056] | 0 | 8 | 0 | 0 | 0 | 0 | 4 | 18 | 0 | 2 |
| Cc1ccc(-n2nc(C(C)(C)C)cc2NC(=O)Nc2ccc(OCCN3CCOCC3)c3ccccc23)cc1 [GW839464] | 54 | 0 | 8 | 29 | 0 | 0 | 0 | 0 | 0 | 0 |
| CCN(CC)CCCCNc1ncc2cc(-c3c(Cl)cccc3Cl)c(NC(=O)NC(C)(C)C)nc2n1 | 0 | 6 | 0 | 17 | 54 | 0 | 26 | 0 | 9 | 43 |
| C[C@@H]1CCN(C(=O)CC#N)C[C@@H]1N(C)c1ncnc2[nH]ccc12 | 0 | 0 | 37 | 0 | 0 | 0 | 0 | – | 46 | 6 |
| O=C(NCCNc1ccnc(NCc2ccc(F)cc2)n1)c1cc2ccccc2s1 [GSK1379944] | 28 | 0 | 17 | 0 | 73 | 5 | 0 | 0 | 0 | 7 |
| C=CC(=O)Nc1cc2c(Nc3ccc(F)c(Cl)c3)ncnc2cc1OCCCN1CCOCC1 [GW781483] | 54 | 10 | 46 | 8 | 53 | 26 | 4 | 42 | 0 | 4 |
| C[C@H]1Oc2cc(cnc2N)-c2c(nn(C)c2C#N)CN(C)C(=O)c2ccc(F)cc21 | 0 | 0 | 0 | 12 | 0 | 0 | 89 | 0 | 0 | 98.5 |
| Cl.Oc1cc(-c2nc(-c3ccccc3)[nH]c2-c2ccncc2)ccc1Cl [SB-386023] | 0 | 5 | 0 | 0 | 78 | 17 | 21 | 1 | 6 | 19 |
| CN(C)CC(O)COc1ccc(Nc2nccc(-c3cnn4nc(N5CCOCC5)ccc34)n2)cc1 (stereo not drawn) [GW767488] | 96.6 | 98.2 | 98.2 | 46 | 0 | 55 | 65 | 93.8 | 97.9 | 48 |
| Cl.Cl.NC[C@H](CC1CCCCC1)NC(=O)c1cc(Br)c(-c2ccnc3[nH]ccc23)s1 [GSK1581427] | 100 | 66 | 80 | 0 | 0 | 20 | 5 | 100 | 99.1 | 17 |
| Cc1cc2cn[nH]c2cc1-c1cccc2c(N)c(C(N)=O)nnc12 | 100 | 77 | 73 | 0 | 4 | 84 | 74 | 70 | 68 | 80 |
| CC(C)N1C(=O)Cc2cc(Nc3ncc(C(F)(F)F)c(NCc4cccc(S(C)(=O)=O)c4)n3)ccc21 | 46 | 21 | 88 | 0 | 4 | 42 | 43 | 3 | 0 | 59 |
